Assay results from PubChem BioAssay AID504895 (National Center for Advancing Translational Sciences (NCATS), 2011).
Records with an inconclusive call do not appear. Activity calls are given as the source filed them. The call rests on the fitted dose curve; in most records, active means well fitted curve in the direction sought with a large enough effect; inconclusive means small, poorly fitted or top-dose-only effect, or another doubt; inactive means no such curve, though single readings can be large or run the other way.

What follows are compounds tested against Protein phosphatase EYA2 (Homo sapiens) (UniProt O00167) (assay: Inhibitors of Eya2ED: Hit Confirmation in Primary Screen). Conditions: Recombinant Eya2ED, OMFP fluorescence phosphatase assay; series mostly up to 76.9 µM; activity change, negative = inhibition: at the top concentration.
Protein phosphatase EYA2 (Homo sapiens), sequence (O00167 whole entry, looked up): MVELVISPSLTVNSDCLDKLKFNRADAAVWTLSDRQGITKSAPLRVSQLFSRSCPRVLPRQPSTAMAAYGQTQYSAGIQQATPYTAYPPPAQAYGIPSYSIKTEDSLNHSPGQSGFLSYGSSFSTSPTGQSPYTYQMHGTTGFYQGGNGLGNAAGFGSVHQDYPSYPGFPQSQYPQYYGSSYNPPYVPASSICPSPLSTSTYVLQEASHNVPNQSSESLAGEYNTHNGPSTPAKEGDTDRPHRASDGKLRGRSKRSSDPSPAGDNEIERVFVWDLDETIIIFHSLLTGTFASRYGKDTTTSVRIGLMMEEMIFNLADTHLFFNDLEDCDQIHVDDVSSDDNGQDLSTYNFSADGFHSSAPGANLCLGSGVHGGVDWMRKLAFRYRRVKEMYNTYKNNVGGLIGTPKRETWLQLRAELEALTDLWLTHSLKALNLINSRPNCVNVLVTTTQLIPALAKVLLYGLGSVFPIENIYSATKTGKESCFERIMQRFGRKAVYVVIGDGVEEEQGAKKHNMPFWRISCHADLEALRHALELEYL
Procedure, shortened: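 Hits were retested as 12-point titrations. Compound sat 10 min at ambient with Eya2 (0.2 uM in dispense) in HEPES pH 7.5 buffer with NaCl, MgCl2, BSA and DTT, then OMFP substrate (50 uM in dispense) was added. Dephosphorylation was read by fluorescence at 485/525 nm after a further 10 min.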

Activity change, negative = inhibition, inactive:
COC(=O)C(NNc1ccccc1)(NC(=O)c1cccc(F)c1)C(F)(F)F (stereo unspecified) 1.48%
CC[C@]12c3[nH]c4ccccc4c3CCN1C(=O)C(CC(=O)NCCc1ccccn1)C[C@@H]2C(=O)N1CCN(C(=O)c2ccco2)CC1 (stereo partly specified) -3.62%
COc1cccc(-c2cc(C(F)(F)F)nc(N3CCN(c4ccccc4)CC3)n2)c1 -0.431%
COc1cc2c(cc1OC)C(c1c(Cl)cccc1Cl)NC(=O)C2 (stereo unspecified) -5.08%
Nc1ccccc1-c1nc2ccccc2[nH]1 6.87%
N#Cc1ccccc1NC(=O)CSC1=Nc2ccccc2C2CC=NN12 (stereo unspecified) -26.1%
O=C(COC(=O)c1cc(S(=O)(=O)N2CCCC2)ccc1O)Nc1ccccc1Br -5.64%
Cn1cccc1C(=O)Nc1ccc(Cl)c(S(=O)(=O)N2CCCCC2)c1 -22.9%
CC1CN(S(=O)(=O)c2ccc(C(=O)Nc3nnc(-c4ccco4)o3)cc2)CC(C)O1 (stereo unspecified) 12.1%
CN(CCCC(=O)N1CCN(c2ncccn2)CC1)S(=O)(=O)c1ccc(F)cc1 -1.76%
COc1ccc(-c2noc(CCC(=O)NC3CCCCC3)n2)cc1OC -5.13%
COc1ccc(C(=O)NCCSCc2ccccc2C)cc1 -14.1%
COc1cc(C(=O)Nc2ccc(NC(=O)c3ccccc3Cl)nc2)cc(OC)c1OC 24.2%
CS(=O)(=O)c1ccc2nc(NC(=O)c3cccc([N+](=O)[O-])c3)sc2c1 1.43%
COC(=O)C1OC(OC2CC[C@]3(C)C(CC[C@@]4(C)[C@@H]3CC=C3[C@@H]5CC(C)(C)CC[C@]5(C(=O)OC5OC(CO)C(O)C(O)C5O)CC[C@]34C)C2(C)C)C(O)C(O)C1O[C@H]1OCC(O)C(O)C1O (stereo partly specified) -25.9%
O=C(NCCc1ccc(Cl)cc1)C1CCN(C(=O)N2CCOc3ccccc32)CC1 -4.76%
O=C(Cc1ccccc1F)NC1CCCN(Cc2ccc(Cl)cc2)C1 (stereo unspecified) -14.9%
O=C1/C(=C/c2cccs2)N=C(c2cccs2)N1Nc1ccccc1 -17.4%
CCOc1ccccc1N(CC(=O)Nc1cc(OC)ccc1OC)S(C)(=O)=O 11.2%
Cn1c(N)c(C(=O)CSc2nnc(C3CC3)n2-c2ccccc2)c(=O)[nH]c1=O -7.48%
Cc1ccc(C(=O)NCc2ccc(Cl)cc2)o1 8.71%
O=C(COC(=O)c1cccnc1Cl)Nc1cc(S(=O)(=O)N2CCCCCC2)ccc1Cl -28.3%
S=C1NC[C@H](CC2CCCCC2)N1CC1CCCCC1 -25.8%
O=C(NC(=S)Nc1ccccc1N1CCCCC1)c1ccc(F)cc1Cl -8.89%
O=C(NC1CCN(Cc2ccccc2)CC1)c1cccc(S(=O)(=O)Nc2ccc(SC(F)F)cc2)c1 -5.61%
Cc1cccc(C(=O)Nc2c(C(=O)N(C)C)cnn2-c2ccccc2)c1 -13.3%
COc1ccc2oc(C(=O)OCC(=O)N3CCCCC3C)c(C)c2c1 (stereo unspecified) -10.1%
Cn1c(=O)c(C(=O)Nc2ncccc2O)c(O)c2ccccc21 -11.4%
O=C(CN1C(=O)c2ccccc2S1(=O)=O)Nc1cccc(S(=O)(=O)N2CCOCC2)c1 -7.98%
O=C(COC(=O)c1cc(Cl)ccc1Cl)NC1CCCC1 -18%

Potency, active:
O=C(N/N=C\c1ccc(Sc2ccccn2)o1)c1cccc(Br)c1 1.84 µM
